Hit rate of the full screen: of about 5,500 compounds, about 2,000 (36%) were called active. Roughly 18% stayed inconclusive and do not appear here. No stated cut-off is given here; in the data, active means normalized growth mostly below about 0.91 (no sharp cut-off); inconclusive means no clear call, values can overlap the other calls; inactive means mostly above about 0.92. The list shows a part of the results.
Test: chemical genetic growth profiling, strain panel (AID 1159580);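 further: tested at 20 µM; growth read once vehicle control cultures reached saturation at 30 °C; 1 = growth at the plate median or of vehicle wells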
Settings: growth OD

Measured: normalized growth

CC(=O)O[C@H]1CC[C@]2(C)C3CC[C@@]4(C)C(CC5O[C@@]6(CCC(C)CO6)[C@@H](C)C54)C3CC[C@@H]2C1 (stereo partly specified)
inactive: S. cerevisiae deletion strains, locus YJR066W, strain TOR1, stronger effect = lower value 0.946 | S. cerevisiae deletion strains, locus YJR075W, strain HOC1, stronger effect = lower value 0.982 | S. cerevisiae deletion strains, locus YKL009W, strain mrt4, stronger effect = lower value 1.04 | S. cerevisiae deletion strains, locus YKL068W, stronger effect = lower value 1 | S. cerevisiae deletion strains, locus YKL160W, strain elf1, stronger effect = lower value 1.01 | S. cerevisiae deletion strains, locus YKL190W, strain CNB1, stronger effect = lower value 1 | S. cerevisiae deletion strains, locus YKR001C, strain vps1, stronger effect = lower value 0.998 | S. cerevisiae deletion strains, locus YKR026C, strain gcn3, stronger effect = lower value 1.02 | S. cerevisiae deletion strains, locus YKR091W, strain srl3, stronger effect = lower value 1.02 | S. cerevisiae deletion strains, locus YLL001W, strain dnm1, stronger effect = lower value 1.01 | S. cerevisiae deletion strains, locus YLL026W, stronger effect = lower value 1.02 | S. cerevisiae deletion strains, locus YLL041C, strain sdh2, stronger effect = lower value 1.02 | S. cerevisiae deletion strains, locus YLR027C, strain aat2, stronger effect = lower value 1 | S. cerevisiae deletion strains, locus YLR039C, strain RIC1, stronger effect = lower value 0.992 | S. cerevisiae deletion strains, locus YLR058C, strain SHM2, stronger effect = lower value 0.993 | S. cerevisiae deletion strains, locus YLR102C, strain apc9, stronger effect = lower value 0.991 | S. cerevisiae deletion strains, locus YLR113W, strain HOG1, stronger effect = lower value 0.963 | S. cerevisiae deletion strains, locus YLR221C, strain rsa3, stronger effect = lower value 1.03 | S. cerevisiae deletion strains, locus YLR258W, strain gsy2, stronger effect = lower value 1.01 | S. cerevisiae deletion strains, locus YLR262C, strain YPT6 (second series), stronger effect = lower value 1.01 | S. cerevisiae deletion strains, locus YLR268W, strain sec22, stronger effect = lower value 0.998 | S. cerevisiae deletion strains, locus YLR320W, strain mms22, stronger effect = lower value 1.03 | S. cerevisiae deletion strains, locus YLR330W, strain CHS5, stronger effect = lower value 0.984 | S. cerevisiae deletion strains, locus YLR342W, strain FKS1 (second series), stronger effect = lower value 1.01 | S. cerevisiae deletion strains, locus YLR342W, strain FKS1, stronger effect = lower value 1.03 | S. cerevisiae deletion strains, locus YLR357W, strain rsc2, stronger effect = lower value 1.01 | S. cerevisiae deletion strains, locus YLR370C, strain arc18, stronger effect = lower value 1.02 | S. cerevisiae deletion strains, locus YLR371W, strain rom2, stronger effect = lower value 0.99 | S. cerevisiae deletion strains, locus YLR384C, strain iki3, stronger effect = lower value 0.99 | S. cerevisiae deletion strains, locus YLR418C, strain cdc73, stronger effect = lower value 0.947 | S. cerevisiae deletion strains, locus YML016C, strain PPZ1, stronger effect = lower value 0.992 | S. cerevisiae deletion strains, locus YML032C, strain rad52, stronger effect = lower value 0.977 | S. cerevisiae deletion strains, locus YML120C, strain ndi1, stronger effect = lower value 1.03 | S. cerevisiae deletion strains, locus YML124C, strain tub3, stronger effect = lower value 0.979 | S. cerevisiae deletion strains, locus YMR058W, strain fet3, stronger effect = lower value 1.01 | S. cerevisiae deletion strains, locus YMR078C, strain ctf18, stronger effect = lower value 1 | S. cerevisiae deletion strains, locus YMR125W, strain sto1, stronger effect = lower value 1.03 | S. cerevisiae deletion strains, locus YMR129W, stronger effect = lower value 1 | S. cerevisiae deletion strains, locus YMR205C, strain PFK2, stronger effect = lower value 0.999 | S. cerevisiae deletion strains, locus YMR223W, strain ubp8, stronger effect = lower value 0.984 | S. cerevisiae deletion strains, locus YMR231W, strain pep5, stronger effect = lower value 1.01 | S. cerevisiae deletion strains, locus YMR263W, strain SAP30, stronger effect = lower value 0.996 | S. cerevisiae deletion strains, locus YMR307W, strain GAS1, stronger effect = lower value 1.12 | S. cerevisiae deletion strains, locus YNL067W, strain RPL9B, stronger effect = lower value 0.98 | S. cerevisiae deletion strains, locus YNL071W, strain lat1, stronger effect = lower value 1 | S. cerevisiae deletion strains, locus YNL128W, strain TEP1, stronger effect = lower value 0.998 | S. cerevisiae deletion strains, locus YNL153C, strain GIM3, stronger effect = lower value 0.984 | S. cerevisiae deletion strains, locus YNL183C, strain NPR1, stronger effect = lower value 0.964 | S. cerevisiae deletion strains, locus YNL209W, strain ssb2, stronger effect = lower value 1 | S. cerevisiae deletion strains, locus YNL233W, strain BNI4, stronger effect = lower value 1.02 | S. cerevisiae deletion strains, locus YNL248C, strain rpa49, stronger effect = lower value 1.02 | S. cerevisiae deletion strains, locus YNL250W, strain rad50, stronger effect = lower value 0.975 | S. cerevisiae deletion strains, locus YNL271C, strain bni1, stronger effect = lower value 0.989 | S. cerevisiae deletion strains, locus YNL298W, strain CLA4, stronger effect = lower value 1 | S. cerevisiae deletion strains, locus YNL307C, strain MCK1, stronger effect = lower value 0.996 | S. cerevisiae deletion strains, locus YNL322C, strain KRE1 (second series), stronger effect = lower value 1.03 | S. cerevisiae deletion strains, locus YNR049C, strain mso1, stronger effect = lower value 0.995 | S. cerevisiae deletion strains, locus YNR052C, strain pop2, stronger effect = lower value 0.983 | S. cerevisiae deletion strains, locus YOL012C, strain htz1 0.761 | S. cerevisiae deletion strains, locus YOL147C, strain pex11, stronger effect = lower value 0.986 | S. cerevisiae deletion strains, locus YOR001W, strain rrp6, stronger effect = lower value 1.01 | S. cerevisiae deletion strains, locus YOR061W, strain CKA2, stronger effect = lower value 0.999 | S. cerevisiae deletion strains, locus YOR069W, strain VPS5, stronger effect = lower value 0.983 | S. cerevisiae deletion strains, locus YOR070C, strain gyp1, stronger effect = lower value 1.02 | S. cerevisiae deletion strains, locus YOR080W, strain dia2, stronger effect = lower value 1.01 | S. cerevisiae deletion strains, locus YOR083W, strain WHI5, stronger effect = lower value 1.04 | S. cerevisiae deletion strains, locus YOR106W, strain vam3, stronger effect = lower value 1.02 | S. cerevisiae deletion strains, locus YOR136W, strain idh2, stronger effect = lower value 0.993 | S. cerevisiae deletion strains, locus YOR144C, strain elg1, stronger effect = lower value 0.994 | S. cerevisiae deletion strains, locus YOR184W, strain ser1, stronger effect = lower value 1.03 | S. cerevisiae deletion strains, locus YOR231W, strain MKK1, stronger effect = lower value 0.988 | S. cerevisiae deletion strains, locus YOR265W, strain rbl2, stronger effect = lower value 1.02 | S. cerevisiae deletion strains, locus YOR270C, strain vph1, stronger effect = lower value 1 | S. cerevisiae deletion strains, locus YOR290C, strain snf2, stronger effect = lower value 1.03 | S. cerevisiae deletion strains, locus YOR316C, strain cot1, stronger effect = lower value 0.989 | S. cerevisiae deletion strains, locus YPL051W, strain arl3, stronger effect = lower value 1.02 | S. cerevisiae deletion strains, locus YPL078C, strain atp4, stronger effect = lower value 1.04 | S. cerevisiae deletion strains, locus YPL106C, strain sse1, stronger effect = lower value 0.978 | S. cerevisiae deletion strains, locus YPL240C, strain hsp82, stronger effect = lower value 1 | S. cerevisiae deletion strains, locus YPL256C, strain CLN2, stronger effect = lower value 0.957 | S. cerevisiae deletion strains, locus YPR119W, strain clb2, stronger effect = lower value 0.984 | S. cerevisiae deletion strains, locus YPR141C, strain kar3, stronger effect = lower value 0.98 | S. cerevisiae deletion strains, locus YPR163C, strain tif3, stronger effect = lower value 0.986 | S. cerevisiae deletion strains, locus YPR167C, strain met16, stronger effect = lower value 1 | S. cerevisiae deletion strains, strain wtn01, stronger effect = lower value 1.01 | S. cerevisiae strains, strain wild type, stronger effect = lower value 1.01

Source: PubChem BioAssay AID1159580 (chemical genetic matrix, 2015)
